Reference: PubChem BioAssay AID1566 (Sanford-Burnham Center for Chemical Genomics, 2009)
Where “and” joins values, the source holds several entries; their conditions need not be identical. Identical values can stand only once. In all, about 290,000 compounds went through this assay and about 1,800 (0.62%) were called active. The sample holds actives, similar compounds and a random draw of the others, so the mix is not that of the screen. No stated cut-off is given here; in the data, active means inhibition above about 50%; inactive means the rest.

experiment: NOD2 signaling inhibitors, cell-based, luminescence, uHTS, HEK293 (AID 1566); details: HEK293 NOD2/NF-kB luciferase reporter, at 4 µM, active compounds read high

SMILES	inhibition
Cc1ccc(C(=O)Nc2cccc(C(F)(F)F)c2)cc1Nc1cnccn1	14% (inactive)
Cn1c(=O)n(CC(=O)O)c(=O)c2c1nc1n2CCCN1CCc1ccccc1	4.6% (inactive)
COc1ccc(/C=C2\CC/C(=C\c3ccc(OC)cc3OC)C2=O)c(OC)c1	-4.6% (inactive)
Oc1ccc(N=Nc2ccc3c(c2)OCCO3)c(O)c1	-142% (inactive)
COc1ccc(C(CNc2ncnc3sc(C)c(C)c23)N(C)C)cc1 (stereo not drawn)	69.8% (active)
CC1CCCN(c2ncnc3c2cnn3-c2ccc(Cl)cc2)C1 (stereo not drawn)	86.2% (active)
CC1CCCN(c2ccc3nc4ccccc4c(=O)n3n2)C1 (stereo not drawn)	4.1% (inactive)
O=C(NCCc1ccc(C(F)(F)F)cc1)C1CCC(=O)N(CCc2cccc(F)c2)C1 (stereo not drawn)	-4.6% (inactive)
CC1CCCCN1C(=O)c1ccc(C(=O)N2CCCCC2C)cc1 (stereo not drawn)	5% (inactive)
COc1ccc(-n2ncc3c(N4CCC(C(N)=O)CC4)ncnc32)cc1	-46.4% (inactive)
COc1ccc(/C=C2\CCC/C(=C\C=N\N(C)C)C2=O)cc1	-25.5% (inactive)
O=C(CCCOc1ccc(Cl)cc1Cl)Nc1ccccn1	-183% (inactive)
O=C(Nc1c(-c2ccccc2)nc2ccccn12)c1ccccc1	3.9% (inactive)
Cc1cccc2sc(NC(=O)CSc3nnnn3C)nc12	-7% (inactive)
Cc1c(NP(=O)(Oc2ccccc2F)Oc2ccccc2F)c(=O)n(-c2ccccc2)n1C	7.9% (inactive)
CCN(CC)c1ccc2cc(NC(=O)CCC(=O)O)c(=O)oc2c1	57.1% (active)
CC1CCN(C(=S)c2cn(Cc3ccccc3F)c3ccccc23)CC1	10.5% (inactive)
CC(=O)Nc1ccc(/C(C)=N/NC(=O)c2ccc(CN3CCOCC3)cc2)cc1	6.9% (inactive)
COc1cc(/C=C2/SC(=O)NC2=O)ccc1OCc1ccccc1	-9.8% (inactive)
COc1ccc2cnn(CCOc3ccccc3)c(=O)c2c1OC	-68.5% (inactive)
COC(=O)COc1ccc(S(=O)(=O)N2CCCCC2)cc1[N+](=O)[O-]	4.8% (inactive)
NS(=O)(=O)c1ccc(CCNC(=O)c2ccc3ccccc3n2)cc1	-17.8% (inactive)
O=C(c1cc(-c2cccc(Cl)c2)on1)N1CCCCCC1	-44.3% (inactive)
Cc1ccc2[nH]c3c(NCc4ccccc4)ncnc3c2c1	39.4% (inactive)
CN(C)CCNC(=O)c1cc2cc(Br)ccc2oc1=O	-0.6% (inactive)

SMILES	inhibition
Cc1nc(SCc2cccc(C(=O)O)c2)nc2c1CCCC2	11% (inactive)
CN1C(=O)C2(C(C#N)=C(N)N(c3cc(Cl)cc(Cl)c3)C3=C2C(=O)CCC3)c2ccccc21 (stereo not drawn)	53% (active)
Cc1cnn(-c2cc(N/N=C/c3ccc(F)cc3)ncn2)c1	-26.9% (inactive)
COc1cc(/C=C2\CCOC2=O)cc(OC)c1OC	-11.1% (inactive)
CCn1c(=O)n(CC)c2cc(S(=O)(=O)N3CCCCC3)c(C)cc21	-12.1% (inactive)
S=C(NCc1ccccc1)Nc1cccc2ccccc12	3.3% (inactive)
Cc1nnsc1C(=O)NC1CCCc2c1cnn2-c1cc(F)cc(F)c1 (stereo not drawn)	21.9% (inactive)
CC(=O)Nc1ccc(SC(C)C(=O)NC2CCCC2)cc1 (stereo not drawn)	-6.7% (inactive)
CCCc1ccc(-c2ccc(/C=C/C(=O)O)cc2)nc1	78.4% (active)
C[C@]12CCC3C(CC[C@H]4CC(O)CC[C@]34C)C1CC/C2=N/O (stereo partly drawn)	26.5% (inactive)
CCOc1ccc(CN(C(=O)c2oc3ccccc3c2C)C2CCS(=O)(=O)C2)cc1 (stereo not drawn)	-8.4% (inactive)
Cc1ccc(OCc2cc(C(=O)N3CCN(C)C[C@@H]3c3ccccc3)no2)cc1C	-27.5% (inactive)
CCN(CC)S(=O)(=O)c1ccc(/C(O)=C2/C(=O)C(=O)N(CCOC)C2c2ccccc2)cc1 (stereo not drawn)	8.8% (inactive)
Cc1ccc(NC(=O)c2ccc3ccccc3n2)cc1S(=O)(=O)N(C)C	-57.9% (inactive)
CC(=O)CCSc1ncnc2sc(-c3ccccc3)cc12	-124% (inactive)
O=C(Nc1ccncc1)c1c(F)c(F)c(F)c(F)c1F	8.8% (inactive)
COc1ccccc1C(=O)N1CCN(c2cccc(Cl)c2)CC1	3.1% (inactive)
CCc1ccc(-c2cc(C)no2)cc1S(=O)(=O)N1CCOc2ccc(C)cc21	16.8% (inactive)
N#CCSc1nc(Nc2ccc3c(c2)OCO3)c2ccccc2n1	22% (inactive)
CN(C)/N=C/C=C1\CCC/C(=C\c2ccc(F)c(F)c2)C1=O	63% (active)
Cc1oc(-c2ccccc2Cl)nc1CN1CCCC1c1ccc(F)cc1 (stereo not drawn)	0.4% (inactive)
Cc1sc2nc3c(C(=O)N4CCN(c5ccccn5)CC4)cccn3c(=O)c2c1C	3.3% (inactive)
CCc1ccc(NC(=S)N2CCC(NC(=O)c3ccccc3)CC2)cc1	7.4% (inactive)
CC(=O)Nc1cccc(S(=O)(=O)N2CCCCCC2)c1	2.3% (inactive)
CCN1C(=O)/C(=C/c2ccc(OCc3ccc(C(=O)O)cc3)c(Cl)c2)NC1=S	57.5% (active)

SMILES	inhibition
Cc1c(Br)c([N+](=O)[O-])nn1CC(=O)Nc1ccc2nc3n(c(=O)c2c1)CCCC3	17.3% (inactive)
Cc1nc2ccccc2c2oc(C(=O)NCc3ccc4c(c3)OCO4)cc12	45.9% (inactive)
CCc1ccc(OCC(=O)NC(=S)Nc2ccc(C(C)=O)cc2)c(Br)c1	41.8% (inactive)
CCCCOCC(O)CN1CCN(C(C)=O)CC1 (stereo not drawn)	10.9% (inactive)
COc1ccccc1CC(=O)Nc1ccc(NC(=O)c2cccs2)cc1	-13% (inactive)
COc1ccc(OC)c(NC(=O)c2cc3n(n2)C(C(F)(F)F)CC(c2ccc4c(c2)OCO4)N3)c1 (stereo not drawn)	35.2% (inactive)
COc1ccc(/C=N/OCC(=O)Nc2nc3ccccc3s2)cc1OC	-1.1% (inactive)
O=C1CC(N2CCN(C/C=C/c3ccccc3)CC2)C(=O)N1Cc1cccs1 (stereo not drawn)	7.5% (inactive)
CCCN1C=CC(=C2C(=O)c3ccccc3C2=O)C=C1	83.7% (active)
O=C(c1ccc(Cn2c(=O)[nH]c3ccccc3c2=O)cc1)N1CCN(c2ccccn2)CC1	15.4% (inactive)
COc1ccc(S(=O)(=O)Nc2ccc3c(c2)OCO3)cc1OC	-22.1% (inactive)
C/C(=N\Nc1ccc(C)c(Cl)c1)c1ccncc1	-32.8% (inactive)
Cc1ccc(OCC(=O)Nc2ccc(O)c(C(=O)O)c2)cc1C	1.5% (inactive)
Cc1occc1C(=O)n1nnc2ccccc21	7.3% (inactive)
COc1ccc(-c2csc(N3CCC(c4ccccc4)CC3)n2)cc1	13.7% (inactive)
CCOC(=O)c1sc2ccccc2c1OC(=O)c1ccccc1OC	22.4% (inactive)
Cc1nn(C(=O)CCCn2cc([N+](=O)[O-])cn2)c(C)c1Cl	16.7% (inactive)
CC(=O)Nc1cccc(NC(=O)CSc2nnc(NC(=O)C3CC3)s2)c1	2.1% (inactive)
Cc1ccc(C(=O)N/C(=C\c2ccc(-c3ccccc3[N+](=O)[O-])o2)C(=O)NCCN(C)C)cc1	50.5% (active)
COCCn1c(C)cc(C2=NNC(=NC3CC3)SC2)c1C	94% (active)
Cc1ccc2cccc(OCC(=O)c3cc(C)n(Cc4ccco4)c3C)c2n1	-10.4% (inactive)
CCC(C)(C)c1ccc(OCCCC[n+]2ccc(C)cc2)c(C(C)(C)CC)c1	29.7% (inactive)
Cc1ccc(C2/C(=C(/O)c3cnn(-c4ccccc4)c3C)C(=O)C(=O)N2CCN2CCOCC2)o1 (stereo not drawn)	-58.4% (inactive)
C(=N\Nc1ccc2ccccc2n1)/c1ccc2c(c1)OCCO2	67.8% (active)
Cc1cccc(NC(=O)N2CCC(C(=O)c3ccc(F)cc3)CC2)c1	-7.7% (inactive)

SMILES	inhibition
Nc1ccc(-c2nc3c(Cl)cc(N)cc3[nH]2)cc1	55.1% (active)
O=C1OCCC1Sc1nnc(-c2cccnc2)n1-c1ccccc1F (stereo not drawn)	13.6% (inactive)
CCOC(=O)Cc1ccc(NC(=O)c2ccc([N+](=O)[O-])cc2)cc1	-1.9% (inactive)
Cc1nnn(C23C[C@@H]4C[C@@H](CC(C(=O)N5CCN(c6ccccc6)CC5)(C4)C2)C3)n1	-0.7% (inactive)
CN(C)C1(CNC(=O)C2CCN(S(=O)(=O)c3cc(Cl)ccc3Cl)CC2)CCCCC1	-8.8% (inactive)
CC(=O)N/C(=C\c1ccc2c(c1)OCO2)C(=O)NC(C(=O)O)c1ccccc1 (stereo not drawn)	19.8% (inactive)
COc1ccc(-c2nn(-c3ccccc3)cc2/C=N/N2C(=O)CSC2=S)cc1	51.5% (active)
CCN1CCN(Cc2ccc(NC(=O)c3ccc(C)c(NC(=O)c4cccc5[nH]ccc45)c3)cc2C(F)(F)F)CC1	-20.7% (inactive)
O=C(Nc1ccc2c(c1)OC1(CCCC1)O2)C1CC1	-19.4% (inactive)
CC(C)NC(=O)NC(=O)COC(=O)C1(C)CC1(Cl)Cl (stereo not drawn)	-8.2% (inactive)
COc1ccccc1-n1c(-c2ccccc2)c[n+]2c1CCc1ccccc1-2	49% (inactive) and 41.3% (inactive)
Nc1nc(N2CCCCC2)nc2ccccc12	-20.9% (inactive)
CCCc1cc(C(=O)Nc2ccc(C(=O)c3ccc(F)cc3)cc2)n(C)n1	18.5% (inactive)
C=CCn1c(O)c(C=Nc2ccc(CN3CCCCC3)cc2)c(=O)[nH]c1=S	25.5% (inactive)
CC1=CC(=C2C(=O)c3ccccc3C2=O)C=C(C)N1C	-61.9% (inactive)
Cc1cc(C)nc(SCC(=O)Nc2ccnc3ccccc23)n1	50.5% (active)
COc1cc(SC)ccc1C(=O)Nc1nccs1	-159% (inactive)
Cc1cccc(-n2ncc3c(N(C)C4CCCCC4)ncnc32)c1	72.3% (active)
c1cncc(CNc2ncnc3sccc23)c1	21.1% (inactive)
O=S(=O)(Nc1cc(Sc2cccc3cccnc23)c(O)c2ccccc12)c1ccc(F)cc1	-2.1% (inactive)
CCS(=O)(=O)N1CCN=C1SCc1cccc(F)c1	8.5% (inactive)
Cc1cc(C(C)(C)C)cc(C)c1C[n+]1ccc2ccccc2c1	52.3% (active)
Cc1[nH]n(-c2cccc(Cl)c2)c(=O)c1-c1ccccc1	17.3% (inactive)
